The values that follow come from PubChem BioAssay (Tox21).

“And” between values parts separate entries of the source, which are not always exact repeats. Identical values can stand only once. Inconclusive results are not listed. The source made the active and inactive calls. Unless noted, calls come from the whole dose curve; as a rule, active = well fitted curve in the direction sought with a large enough effect in the repeat runs; inconclusive = weak or mixed curves; inactive = no such curve, though single readings can be large; an effect the other way counts as inactive or inconclusive.

Test [1] is described as follows: qHTS assay to identify small molecule antagonists of the glucocorticoid receptor (GR) signaling pathway - cell viability counter screen (AID 720693). Note: nearly all actives have a fitted effect of over 55% in size.
The nature of test [2]: qHTS assay for identifying genotoxic compounds that show differential cytotoxicity against isogenic chicken DT40 cell lines with known DNA damage response pathways - wild type cell line (AID 743012). Note: nearly all actives have a fitted effect of over 60% in size. Note: potency is the fitted concentration of half-maximal effect. The gist of the method: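 Cells (DT40 wild type, 300/well) are treated with DMSO-dissolved compounds after a ~0.5 h pre-incubation and kept 40 h at 37 C/5% CO2. Viability is then measured by CellTiter-Glo luminescence following 30 min at room temperature.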
(In general: Quantitative high-throughput screening tests each substance at several concentrations.)

Test [3] can be described thus: qHTS assay for identifying genotoxic compounds that show differential cytotoxicity against isogenic chicken DT40 cell lines with known DNA damage response pathways - Rad54/Ku70 mutant cell line (AID 743015). Note: nearly all actives have a fitted effect of over 60% in size. Note: potency is the fitted concentration of half-maximal effect.
Test [4] can be described thus: qHTS assay to identify small molecule antagonists of the androgen receptor (AR) signaling pathway - cell viability counter screen (AID 743033; note: nearly all actives have a fitted effect of over 45% in size).
Test [5] in a line: qHTS assay to identify small molecule antagonists of the androgen receptor (AR) signaling pathway using the MDA cell line - cell viability counter screen (AID 743041; note: nearly all actives have a fitted effect of over 45% in size). The gist of the method:
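MDA-kb2 AR-luc cells (MMTV-luciferase, AR/GR responsive) treated with compounds plus R1881 agonist for 16 h at 37C. CellTiter-Fluor added at 15.5 h; fluorescence read after 30 min in the same wells.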

Test [6] concerns the target Androgen receptor (Homo sapiens) (UniProt P10275). As to the kind of experiment: qHTS assay to identify small molecule antagonists of the androgen receptor (AR) signaling pathway (AID 743035; active = well fitted inhibition curve with a large enough effect in the signal ratio in the repeat runs, not every such curve was filed as active; the % refers to the signal ratio). The gist of the method:
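Antagonism is scored as loss of R1881-driven beta-lactamase reporter expression in HEK293 cells carrying the reporter under a UAS element, after 16 h co-treatment at 37C and a 2 h room-temperature FRET substrate read.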

The target is the same in test [7]. Put plainly: qHTS assay to identify small molecule agonists of the androgen receptor (AR) signaling pathway (AID 743036; active = well fitted activation curve with a large enough effect in the signal ratio in the repeat runs, with a control signal flat, not every such curve was filed as active; the % refers to the signal ratio). The gist of the method:
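HEK293 cells stably carrying a UAS-driven beta-lactamase reporter (GeneBLAzer AR-UAS-bla-GripTite) were plated at 2,000 cells/well, rested 4 h at 37C, then exposed to compounds in DMSO for 16 h. LiveBLAzer B/G FRET substrate was added for 2 h at room temperature; fluorescence read.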

Test [8] has the same target. As to the kind of experiment: qHTS assay to identify small molecule agonists of the androgen receptor (AR) signaling pathway using the MDA cell line (AID 743040; note: nearly all actives have a fitted effect of over 20% in size). The method, boiled down: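 MDA-kb2 breast carcinoma cells carrying MMTV-luciferase (responsive to AR and GR), plated 5 h then treated 16 h with compounds at 37C, 0% CO2. Read-out was ONE-Glo luminescence after 30 min at room temperature.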

Test [9] has the same target. Put plainly: qHTS assay to identify small molecule antagonists of the androgen receptor (AR) signaling pathway using the MDA cell line (AID 743042; note: nearly all actives have a fitted effect of over 55% in size). The gist of the method:
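MDA-kb2 breast carcinoma cells carrying MMTV-luciferase (AR/GR responsive) were co-treated with compounds and the agonist R1881 for 16 h at 37C. Inhibition read as ONE-Glo luminescence; CellTiter-Fluor fluorescence measured in parallel for cytotoxicity.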

Chain of Androgen receptor (Homo sapiens) (P10275 whole entry, looked up): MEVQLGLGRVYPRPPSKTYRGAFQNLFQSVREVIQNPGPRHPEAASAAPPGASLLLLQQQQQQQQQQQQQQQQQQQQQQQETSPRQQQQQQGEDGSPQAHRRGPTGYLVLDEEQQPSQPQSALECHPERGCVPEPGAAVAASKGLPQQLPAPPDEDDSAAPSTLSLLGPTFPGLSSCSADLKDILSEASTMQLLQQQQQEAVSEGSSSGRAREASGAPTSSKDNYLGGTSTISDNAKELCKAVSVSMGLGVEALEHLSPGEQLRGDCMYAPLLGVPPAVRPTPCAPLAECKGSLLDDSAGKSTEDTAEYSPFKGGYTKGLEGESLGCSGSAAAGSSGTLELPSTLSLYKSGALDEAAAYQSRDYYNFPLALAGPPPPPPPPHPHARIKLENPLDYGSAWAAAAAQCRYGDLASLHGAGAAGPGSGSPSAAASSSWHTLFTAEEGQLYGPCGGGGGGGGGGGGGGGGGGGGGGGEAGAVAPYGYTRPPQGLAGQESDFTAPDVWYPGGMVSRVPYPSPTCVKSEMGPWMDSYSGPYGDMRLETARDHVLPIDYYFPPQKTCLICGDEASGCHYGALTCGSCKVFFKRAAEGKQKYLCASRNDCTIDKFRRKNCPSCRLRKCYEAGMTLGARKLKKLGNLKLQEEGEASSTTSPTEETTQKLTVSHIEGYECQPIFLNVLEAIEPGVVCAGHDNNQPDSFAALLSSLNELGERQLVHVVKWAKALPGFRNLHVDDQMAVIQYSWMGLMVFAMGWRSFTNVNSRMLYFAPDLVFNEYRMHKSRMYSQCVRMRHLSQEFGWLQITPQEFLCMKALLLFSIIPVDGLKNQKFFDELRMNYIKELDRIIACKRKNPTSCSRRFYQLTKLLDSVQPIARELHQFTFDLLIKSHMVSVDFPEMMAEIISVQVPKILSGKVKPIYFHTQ

`N#CN=C(N)N`: the Potency result in test [1], in test [2] and in test [3] was “inactive” each time. The molecule was called inactive in test [4] and in test [5].
As for `CCOP(=S)(OCC)Oc1cc(C)nc(C(C)C)n1`, the Potency entry in [2] was “inactive”. Further, the molecule was classed as inactive in test [4] and in test [5].
As to `O=C(O)Cc1ccccc1`, the Potency result in test [1], in test [2] and in [3] was “inactive” throughout. Besides, the molecule was classed as inactive in test [4] and in test [5].
As to `CN1C(=O)CCS(=O)(=O)C1c1ccc(Cl)cc1` (stereo not given), the Potency entry in [1] and in [2] was “inactive” in each case. Moreover, the outcome in test [4] and in test [5] was inactive.
Turning to `O=C(O)C1C(C(=O)O)C2(Cl)C(Cl)=C(Cl)C1(Cl)C2(Cl)Cl` (stereo not given), the Potency result in [1], in test [2] and in test [3] was “inactive” throughout. For the same molecule, the molecule was classed as inactive in test [4] and in test [5].
`CC(=O)/C=C/c1ccccc1`: the Potency entry in test [1], in test [2] and in [3] was “inactive” throughout. Besides, the outcome in test [4] and in test [5] was inactive.
Consider `C[C@H]1C(=O)O[C@@H]2CCN3CC=C(COC(=O)[C@](C)(O)[C@]1(C)O)[C@H]23`, for which the Potency entry in test [1] and in test [2] was “inactive” each time. In addition, the molecule was called inactive in [4] and in test [5].
For `Cc1cccc(N)c1C`, the Potency entry in test [1] and in test [2] was “inactive” in each case. Besides, the outcome in [4] and in test [5] was inactive.
In the case of `O=P1(NCCCl)OCCCN1CCCl` (stereo not given), the Potency result in test [1] and in test [2] was “inactive” in each case. For the same molecule, the molecule was called inactive in test [4] and in test [5].
`CN(C)CCC#N`: the Potency entry in test [1], in test [2] and in test [3] was “inactive” each time. The outcome in [4] and in [5] was inactive.
`O=C(O)c1cc(Oc2ccc(C(F)(F)F)cc2Cl)ccc1[N+](=O)[O-]`: the Potency result in test [1] and in test [2] was “inactive” each time. Moreover, the outcome in test [4] and in [5] was inactive.
Consider `FC(F)(F)c1ccc(Cl)cc1`, for which the Potency result in test [1] and in test [2] was “inactive” throughout. In addition, the call in [4] and in test [5] was inactive.
Take `CN(C)NC(=O)CCC(=O)O`: the Potency result in [1] is “inactive”. Besides, the molecule was called inactive in test [4] and in [5].
For `O=[N+]([O-])c1ccc(Cl)cc1`, the Potency entry in test [1] and in test [2] was “inactive” each time. The molecule was classed as inactive in [4] and in test [5].
On to `CCNc1nc(Cl)nc(NC(C)C)n1`, for which the Potency entry in test [1] and in test [2] was “inactive” each time. Further, the result in test [4] and in test [5] was inactive.
As to `CC(C)c1cccc(C(C)C)c1O`, the Potency entry in test [1], in test [2], in test [6] and in [9] was “inactive” in each case. In addition, the call in test [4], in test [7], in test [8] and in [5] was inactive.
`C[C@]12CC[C@H](O)CC1=CC[C@@H]1[C@@H]2CC[C@]2(C)C(=O)CC[C@@H]12`: the Potency entry in test [1] is “inactive”. Besides, the Potency in test [2] was 29.8 µM (active); in test [3], 29.8 µM (active) and 61.2 µM (active) and 54.5 µM (active). Further, the call in [4] and in test [5] was inactive.
For the molecule `CC(=O)C1CCOC1=O` (stereo not given), the Potency entry in test [1] and in test [2] was “inactive” throughout. The result in test [4] and in test [5] was inactive.
As to `O=S(=O)(O)OOS(=O)(=O)O`, the Potency entry in test [1] and in test [2] was “inactive” throughout. The call in test [4] and in [5] was inactive.
Consider `CNc1cnn(-c2cccc(C(F)(F)F)c2)c(=O)c1Cl`, for which the Potency result in test [1] and in test [2] was “inactive” each time. Moreover, the molecule was called inactive in [4] and in test [5].
For `CNC(=O)Oc1cccc2ccccc12`, the Potency result in test [1] and in test [3] was “inactive” throughout. The outcome in test [4] and in [5] was inactive.
Consider `Cc1cccc(N)c1`, for which the Potency result in test [1], in test [2] and in test [3] was “inactive” in each case. Further, the outcome in [4] and in test [5] was inactive.
As to `CNC(=O)O/N=C(\SC)C(=O)N(C)C`, the Potency entry in test [1], in [2], in [6] and in test [9] was “inactive” each time. For the same molecule, the result in [4], in test [7], in [8] and in test [5] was inactive.
Consider `OCc1ccco1`, for which the Potency entry in test [1] and in test [2] was “inactive” in each case. Also, the molecule was classed as inactive in test [4] and in [5].
On to `Cc1cccc(C)c1N`, for which the Potency result in test [1] and in test [2] was “inactive” in each case. For the same molecule, the call in test [4] and in test [5] was inactive.
For the molecule `Nc1cccc(Cl)c1`, the Potency result in test [1] and in test [2] was “inactive” throughout. The outcome in [4] and in test [5] was inactive.
Turning to `CSc1nnc(C(C)(C)C)c(=O)n1N`, the Potency entry in [1] and in test [2] was “inactive” throughout. The outcome in test [4] and in test [5] was inactive.
Consider `O=C/C=C/c1ccccc1`, for which the Potency result in test [1] and in test [2] was “inactive” in each case. In addition, the molecule was classed as inactive in test [4] and in test [5].
